We go through 21 compounds from PubChem BioAssay AID652208 (Broad Institute, 2013).

Each structure is given as a SMILES string. Potency and affinity values are given separately. Active and inactive are the calls of the source.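 Rule for the calls: active = Loss of cell signal with fitted half-effect dose at or below twice the top valid tested dose; inconclusive = Poor fit, or flat fit from -70 to -30 percent; inactive = Half-effect above limit, rising signal, or flat within 30 percent.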

The assay can be described thus: HEK293T cell cytotoxicity, dose response, cytotoxicity control for HIV Vif inhibitor project, cherry-picks (AID 652208). The settings on record: HEK293T viability, CellTiter-Glo luminescence, 24 h; series mostly up to 26 µM. For orientation: Cellular ATP, detected with luciferase, serves as a proxy for viable cell number.
Regarding `CCOc1ccc2c(C)c(C(=O)O)oc2c1OCC`, the result was inactive.

Turning to `COc1ccc(-c2coc3cc(O)ccc3c2=O)cc1`, the call was inactive.

Turning to `COc1c(Br)cc(Br)cc1/C=C1/C(=O)N=C(N)N1C`, the compound was called inactive.

With `CC(C)CCNC(=O)CCc1nnc(COc2ccccc2)o1`, the call was inactive.

On to `COCCN(C(=O)COC(=O)Cc1ccc(Cl)cc1)c1c(N)n(Cc2ccccc2)c(=O)[nH]c1=O`, for which the result was inactive.

With `NCCCC[C@H](N[C@@H](CCc1ccccc1)C(=O)O)C(=O)N1CCC[C@H]1C(=O)O`, the compound was classed as inactive.

As for `Cc1ccc2c(c1)N(CC(=O)N1CCCCCC1)C(=O)C(C)O2` (stereo unspecified), the outcome was inactive.

Regarding `Cc1nnc2ccc(-c3ccc(NS(=O)(=O)c4ccc(Cl)s4)cc3)nn12`, the compound was classed as inactive.

`CC(=O)Nc1ccc(S(=O)(=O)N2c3ccccc3C(C)=CC2(C)C)cc1`: the compound was called inactive.

With `Cc1ccc(CNCCCSc2ncccn2)cc1`, the compound was called inactive.

On to `CCC(C)C(=O)Nn1c(C2CC2)nc2cc(OC)c(OC)cc2c1=O` (stereo unspecified), for which the result was inactive.

As to `COc1ccc(C(=O)Nc2c(Cl)cc(Cl)cc2C(=O)N2CCOCC2)cc1`, the result was inactive.

As to `O=C(Nc1cccc(-c2cc3ccccc3oc2=O)c1)c1ccc(Br)o1`, the compound was classed as inactive.

In the case of `CC(OC(=O)c1c[nH]c2ccccc12)C(=O)N1CCCC1` (stereo unspecified), the compound was classed as inactive.

On to `Cc1cc(S(=O)(=O)N2CCOCC2)ccc1OCC(=O)NCCN1CCOCC1`, for which the compound was classed as inactive.

Consider `COc1ccc(NC(=O)C2(C)Cc3c(-c4cccc(NC(C)=O)c4)ccnc3O2)cn1` (stereo unspecified), for which the compound was called inactive.

For the compound `Cc1ccc(-n2c(SCC(=O)Nc3ccc4c(c3)OCO4)nnc2-c2cccs2)cc1`, the result was inactive.

`CCC(C)NC(=O)Cn1c(=O)n(-c2ccccc2)c(=O)c2ccc(C(=O)NCc3ccco3)cc21` (stereo unspecified): the compound was classed as inactive.

Regarding `CCN1CCc2c(sc(N)c2C(N)=O)C1`, the compound was called inactive.

For the compound `CC(=O)Nc1ccc(-c2ccnc3c2CC(C(=O)NCc2ccccc2)O3)cc1` (stereo unspecified), the result was inactive.

With `CCOc1ccc(S(=O)(=O)NCc2ccccn2)cc1NC(=O)c1ccccc1`, the result was inactive.
